Assay outcomes deposited in PubChem by National Center for Advancing Translational Sciences (NCATS).
AID inhibitor – blocks human AID cytidine deaminase activity | Q9GZX7 | AID deamination FRET fluorescence, UDG-coupled, 4 h | Potency, µM (titrated, usually from 115 µM), usual class: inhibitors | hit rate 0.32% among 91,000; also: nearly all actives have a fitted effect of over 25% in size
Target sequence (Q9GZX7 whole entry, looked up): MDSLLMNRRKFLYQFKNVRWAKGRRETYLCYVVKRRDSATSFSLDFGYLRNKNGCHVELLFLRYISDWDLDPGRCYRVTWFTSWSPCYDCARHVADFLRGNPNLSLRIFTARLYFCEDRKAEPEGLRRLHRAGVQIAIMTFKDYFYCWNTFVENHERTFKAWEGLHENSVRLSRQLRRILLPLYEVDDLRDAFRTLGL
UDG counter – blocks uracil-DNA glycosylase in AID counter-screen. FRET deamination/UDG coupled assay, UDG read, 4 h. hit rate 0.14% among 91,000. Potency, µM (titrated, usually from 115 µM), without a hit: top-dose activity change, negative = inhibition, hits mostly inhibitors. AID 1347430; also: nearly all actives have a fitted effect of over 65% in size
The depositor's hits bear a star; i = inactive; ? = inconclusive; ! = not confirmed by another sample; [ ] = another dose, or the depositor's remark. Rows were chosen to be rich in hits. Some 0.47% of all compounds tested hit in one or more screens of this group. Calls follow the shape of the dose curve; as a rule, active = well fitted curve in the direction sought with a large enough effect; inconclusive = small, poorly fitted or top-dose-only effect, or another doubt; inactive = no such curve, though single readings can be large; an effect the other way counts as inactive or inconclusive. % is scaled to controls: 0 for no effect and ±100 for the full control effect; potency is read from the fitted curve at half-maximal effect.

SMILES	AID inhibitor	UDG counter
O=C(/C=C/c1cccc(F)c1)Nc1ccc(Cl)c(C(F)(F)F)c1	i	6.6%
C/C(=C\C(=O)O)C(=O)Nc1cccc(C(F)(F)F)c1	i	-7.6%
OCCNc1nc(Nc2ccc(Cl)c(Cl)c2)nc2nccnc12	35.5µM*	-3.7%
Cc1ccc(Cl)cc1N(C)C(=O)c1cnc(N2CCOCC2)c2ccccc12	i	50.7%
COC(=O)c1[nH]c2ccc(C)cc2c1NC(=O)C(C)N1CCCC(C)(C)C1 (stereo not given)	i	0.6%
Cc1c(Cl)cccc1-n1ncc(C(=O)N2CCN(c3ncccn3)CC2)c1C1CCN(C(=O)OC(C)(C)C)CC1	i	-8.5%
CCCCc1nc(CN2CCN(c3cccc(F)c3C#N)CC2)no1	?	89.1µM*
COc1ccccc1C(=O)COC(=O)Cc1ccc(Cl)cc1Cl	i	-7.8%
Cc1ccc(Cl)cc1N1CCN(C(=O)Cn2cnc3nc4c(cc3c2=O)CCCC4)CC1	39.8µM*	?
Cc1ccc(-c2nnc(Nc3ccc(Cl)c(Cl)c3)c3ccccc23)cc1S(=O)(=O)N(C)C	i	-16.0%
Cn1cc(C(=O)N2CCN(c3cccc(C(F)(F)F)c3)CC2)c2c3ccccc3n(C)c2c1=O	?	79.4µM*
CCc1ccc(Nc2nc3ccccc3nc2NS(=O)(=O)c2ccccc2)cc1	28.2µM*!	3.5%
CC(C)(C)c1ccc(O)c(NC(=O)CC(C(=O)O)c2ccc(F)cc2)c1 (stereo not given)	i	1.1%
COc1cccc(Cc2nc3ccccc3nc2SCC(=O)N2CCCCC2C)c1 (stereo not given)	?	-2.8%
Cc1ccc(C)c(N2CCN(CCCNC(=O)c3cnn(-c4cccc(Cl)c4)c3C3CCN(C(=O)OC(C)(C)C)CC3)CC2)c1	35.5µM*	-20.1%
CCOC(=O)C(NC(=O)Cc1cc(OC)c(OC)c(OC)c1)C(=O)OCC	i	9.7%
C=CCNc1nc(C(=O)OC(C)C(=O)Nc2ccc(F)c(F)c2F)cs1 (stereo not given)	i	-12.9%
O=c1oc2ccccc2c(NC2CCCCC2)c1NS(=O)(=O)c1ccccc1	i	-4.3%
Cc1cccc(/C=C(/C(=O)O)c2cccs2)c1	i	4.5%
Cc1ccc(NC(=O)/C(C#N)=C/c2ccc(-c3ccc(Cl)c(C(=O)O)c3)o2)cc1C	79.4µM*	?
CCOC(=O)c1c(C)oc2nc(C)nc(NCc3ccc(Cl)cc3)c12	i	8.1%
COCCNC(=O)c1cc2c(Cl)nc3ccc(C)cc3c2s1	?	7.8%
Cc1nc(-c2ccc(F)cc2)sc1CCNC(=O)c1ccccc1	i	4.9%
COc1cccc(/C=C(/C#N)C(=O)c2c(Cl)cccc2Cl)c1OC	i	4.8%
Cc1nc2c(-c3ccccc3)c(C)[nH]n2c(=O)c1Cc1ccc(C(C)C)cc1	i	79.4µM*
SMILES	AID inhibitor	UDG counter
COc1cc2c(=O)c(C(=O)c3ccc(C)c(C)c3)cn(Cc3ccccc3)c2cc1OC	?	-11.4%
CN(Cc1ccco1)C(=O)c1cc(-c2cccs2)nc2ccccc12	i	3.1%
CCOc1ccc2nc(C)cc(Nc3ccccc3OCC)c2c1	79.4µM*	?
CCc1ccccc1N1CC(c2nc3ccccc3n2CCC2CCCCC2)CC1=O (stereo not given)	?	79.4µM*
Cc1ccc(Cc2nc3ccccc3nc2SCC(=O)N2CCCCC2C)cc1 (stereo not given)	50.1µM*	-18.9%
CC(OC(=O)c1cc2ccccc2[nH]1)C(=O)NC1CC1 (stereo not given)	i	3.7%
COc1ccc(-c2nc(C)c(CCNC(=O)c3cccs3)s2)cc1OC	i	-9.0%
COc1ccc(C2CC(=O)Nc3nc(N)sc32)cc1OC1CCCC1 (stereo not given)	?	-16.1%
S=C(NCc1ccc(Cl)cc1)NCc1cccs1	i	1.2%
O=C(NCCNc1ncccc1C(F)(F)F)Nc1ccc(F)cc1F	i	-9.7%
COc1ccc(-n2cnc3c2NC(=O)CC3c2cccnc2)c(OC)c1 (stereo not given)	i	-4.0%
Cc1oc(-c2ccc(Cl)cc2)nc1CN1CCCC(C(=O)NCc2ccccc2)C1 (stereo not given)	i	89.1µM*
CCCCN(CCCC)CCNC(=O)c1cn(CC)c2ccc(S(=O)(=O)N3CCc4ccccc4C3)cc2c1=O	28.2µM*	?
Clc1ccc(N=Cc2ccc3ccccc3c2)cc1Cl	i	5.1%
O=C(O)c1ccc(COc2cccc(Cl)c2)cc1	i	-8.1%
CC(C)c1ccc2oc(-c3ccc(NC(=O)c4ccc([N+](=O)[O-])o4)cc3)nc2c1	i	24.1%
Cc1ccc(Cc2c(C)nc3c(-c4ccccc4)c(C)[nH]n3c2=O)cc1	i	-4.8%
COC1/C=C\OC2(C)Oc3c(C)c(O)c4c(c3C2=O)C2(C=C(NC(=O)/C(C)=C\C=C/C(C)C(O)C(C)C(O)C(C)C(OC(C)=O)C1C)C4=O)OCC(=O)O2 (stereo not given)	i	1.7%
CCOc1ccc(-n2c(Cc3ccccc3)nnc2SCc2nc(-c3cccs3)no2)cc1	31.6µM*	?
Cc1ccc(C)c(C(=O)Nc2ccc(Cl)c(C(F)(F)F)c2)c1	i	-8.1%
Nc1ccccc1C(=O)NCCc1ccccc1	i	-0.8%
Cc1ccc(C)c(N2CCN(C(=O)C3CCN(Cc4nc(-c5cccc(Cl)c5)oc4C)CC3)CC2)c1	i	89.1µM*
Cc1ccc(CNC(=O)c2ccc(-c3nc(CS(=O)c4ccccc4)c(C)o3)cc2)cc1 (stereo not given)	i	-28.9%
COc1cccc(CNC(=O)c2ccc3c(=O)n4nc(Nc5ccccc5)sc4nc3c2)c1	i	-2.5%
Cc1ccc2nc(Cl)c3cc(C(=O)NCCCN(C)Cc4ccccc4)sc3c2c1	?	79.4µM*
SMILES	AID inhibitor	UDG counter
CC(C)(C)NC(=O)Cc1csc(-c2cccs2)n1	i	-0.2%
CC(C)N1CCC(Nc2nc(-c3cccnc3)nc3ccccc23)CC1	i	5.6%
COc1cc(SC)ccc1C(=O)O	i	-5.1%
Cc1ccccc1C(C)NC(=O)c1ccc2c(c1)NC(=O)CS2 (stereo not given)	i	7.7%
COC(=O)CCC(NC(=O)C12CC3CC(CC(C3)C1)C2)C(=O)OC (stereo not given)	i	-2.7%
CCOc1cccc2c(C)nc(Nc3nc(C)c(CC)c(=O)[nH]3)nc12	50.1µM*	-7.3%
COc1cccc(C2CC(=O)Nc3nc(N)sc32)c1OCC(C)C (stereo not given)	39.8µM*	-13.4%
Cc1ccc(Cl)cc1N1CCN(C(=O)c2cnc(N3CCOCC3)c3ccccc23)CC1	22.4µM*	?
CC(=O)c1cccc(NC(=O)CC2SC(c3cc4ccccc4oc3=O)=NC2=O)c1 (stereo not given)	i	3.4%
Cc1noc2ncnc(Nc3ccc(F)cc3)c12	i	-12.7%
COc1ccc(OC)c(C2C(C(=O)Nc3ccc(C)cc3C)=C(C)Nc3c(C(=O)Nc4ccc(F)cc4)cnn32)c1 (stereo not given)	?	-9.1%
CCC(C)c1ccc(OCC(=O)Nc2cccc(-c3nc4ncccc4o3)c2)cc1 (stereo not given)	31.6µM*	-17.3%
Cc1cc(NC(=O)CCN2CCN(Cc3cccc4ccccc34)CC2)ccc1Br	?	89.1µM*
Nc1nc2c(s1)C(c1cccc(OCc3cccc(F)c3)c1)CC(=O)N2 (stereo not given)	?	-12.7%
COc1cc2c(=O)c(C(=O)c3ccc(C)c(C)c3)cn(Cc3ccc(F)cc3)c2cc1OC	44.7µM*	-20.3%
